The source of these data is PubChem BioAssay (Tox21).

Molecules are shown by their SMILES. Activity calls are given as the source filed them. Calls follow the shape of the dose curve; as a rule, active = well fitted curve in the direction sought with a large enough effect in the repeat runs; inconclusive = weak or mixed curves; inactive = flat fitted curve, though single readings scatter.

The assay is described as follows: qHTS assay to test for compound auto fluorescence at 535 nm (green) in HepG2 cells (AID 720675). The following applies: green autofluorescence 485/535 nm, 1 h; series mostly up to 91.3 µM. From the text: National Center for Advancing Translational Sciences [NCATS]
NIH Chemical Genomics Center [NCGC]
U.S. Environmental Protection Agency [EPA]
National Institutes of Environmental Health Sciences [NIEHS]
National Toxicology Program [NTP]
U.S. Food and Drug Administration [FDA]
Compound auto fluorescence often interferes with screening of the compound library against various biological targets and signaling pathways. Some of these compounds may have fluorophoric properties. Such properties may interfere with the assay outputs resulting in false positives and/or negatives. To decrease such complications and ensure the compound activities are relevant in terms of biological response, the Tox21 10K compound library was screened for auto fluorescence.
From the fluorophores used as reporter signals in our screening assays, the auto fluorescence equivalencies of compounds against three fluorophores have been evaluated: Triamterene, Fluorescein and Rose Bengal sodium for blue, green and red fluorescence, respectively. The fluorescence intensities were measured using Excitation/Emission wavelengths at 405/460nm, 485/535nm and 540/590nm for blue, green and red labels, respectively. This assay includes the green fluorescence data.
Tox21 Assay Protocol Summary:
2,000 HepG2 cells in 5 uL of culture medium (MEM containing 10% FBS) per well were dispensed into black wall/clear bottom 1536-well plates using a Multidrop Combi Dispenser (ThermoFisher Scientific, Waltham, MA). The assay plates were incubated overnight at 37 C to allow cell attachment to the well bottom, followed by the transfer of 23 nL compound or DMSO vehicle by a pintool work station (Kalypsys , San Diego, CA). After the assay plates were incubated for 1 hr at 37 C and 5% CO2, fluorescence intensities in the assay plates were measured by an Envision (PerkinElmer, Shelton, CT) plate reader using three labels for measuring blue, green and red fluorescence at […] 460, 535 and 590 nm respectively.
In the case of `CC1C=[C-]C=C1.[C-]#[O+].[C-]#[O+].[C-]#[O+].[Mn]`, the compound was classed as inactive.

Regarding `CC(C)N1C(=O)c2ccccc2NS1(=O)=O`, the outcome was inactive.

As to `Cc1cc(-c2cc(C)c(N)c(C)c2)cc(C)c1N`, the compound was classed as inactive.

`CN(N=O)c1ccccc1`: the call was inactive.

As to `O=[N+]([O-])c1ccccc1`, the outcome was inactive.

On to `OCCN(CCO)CCO`, for which the call was inactive.

Turning to `COCCl`, the call was inactive.

`CN(C)[C@@H]1C(=O)C(C(N)=O)=C(O)[C@@]2(O)C(=O)C3=C(O)c4c(O)cccc4[C@@](C)(O)[C@H]3C[C@@H]12`: the compound was classed as inactive.

Regarding `O=c1[nH]c(=O)[nH]c(=O)[nH]1`, the compound was classed as inactive.

Take `C[C@]12CC[C@H]3[C@@H](CC[C@@]45O[C@@H]4C(O)=C(C#N)C[C@]35C)[C@@H]1CC[C@@H]2O`: the outcome was inactive.

With `CCCCN(CCCC)SN(C)C(=O)Oc1cccc2c1OC(C)(C)C2`, the call was inactive.

For `Cc1[nH]c(=O)n(C(C)(C)C)c(=O)c1Cl`, the compound was classed as inactive.

Take `CC(C)=C[C@@H]1[C@@H](C(=O)OCc2coc(Cc3ccccc3)c2)C1(C)C`: the call was inactive.

As to `CNC(=O)Oc1ccccc1OC(C)C`, the call was inactive.

Consider `O=NN1CCCCCCC1`, for which the call was inactive.

Regarding `CN(C)CCO`, the outcome was inactive.

As to `O=S(=O)(c1ccc(O)cc1)c1ccc(O)cc1`, the result was inactive.

For `COC(=O)NC(=S)Nc1ccccc1NC(=S)NC(=O)OC`, the result was inactive.

Take `Cc1ccc([N+](=O)[O-])cc1C`: the compound was called inactive.

On to `C#CCN(C)[C@H](C)Cc1ccccc1`, for which the compound was classed as inactive.

In the case of `CCOP(OCC)OCC`, the result was inactive.

As for `C=CCO`, the result was inactive.

Turning to `O=S(=O)(c1ccc(Cl)cc1)c1cc(Cl)c(Cl)cc1Cl`, the compound was called inactive.

Consider `COC(=O)NS(=O)(=O)c1ccc(N)cc1`, for which the call was inactive.

`O=NN1CCCC1`: the compound was classed as inactive.

`ClCCBr`: the call was inactive.

As to `NCCc1ccc(O)cc1`, the outcome was inactive.

Take `CC(Oc1ccc(Cl)cc1Cl)C(=O)O` (stereo not given): the outcome was inactive.

As for `c1cc2c3c(cccc3c1)CC2`, the call was inactive.

For the compound `NCC(O)c1ccc(O)cc1` (stereo not given), the compound was called inactive.

For the compound `C1CN2CCN1CC2`, the result was inactive.

In the case of `Cc1cc(Cl)ccc1O`, the result was inactive.

`c1ccc2c(c1)oc1ccccc12`: the outcome was inactive.

As to `CN=C=S`, the compound was called inactive.

For the compound `CCCCCCCCCCCC#N`, the result was inactive.

`CCCCOC(=O)c1ccccc1C(=O)OCCCC`: the compound was called inactive.

For the compound `BrCCBr`, the compound was classed as inactive.

As to `Oc1ccccc1Cl`, the outcome was inactive.

Regarding `CC(C)(Cl)Cl`, the result was inactive.

With `Cc1cccc([N+](=O)[O-])c1`, the compound was classed as inactive.
